Experimental findings from PubChem BioAssay AID1508619 (National Center for Advancing Translational Sciences (NCATS), 2020) are described below.

Each structure is given as a SMILES string. Results filed as inconclusive are left out. A call without a number means that no potency is given here. Activity calls are given as the source filed them. Calls come from the whole dose curve; as a rule, active = well fitted inhibition curve with a large enough effect; inconclusive = small, poorly fitted or top-dose-only effect; inactive = no such curve, though single readings can be large or run the other way.
Potency is the fitted concentration of half-maximal effect.

The nature of this experiment: Counterscreen qHTS for Identification of Calcium Integrin Binding Protein 1 (CIB1) Competitor. The following applies: series mostly up to 114 µM. The essentials: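 Counterscreen FP assay: CIB1-GST 1 uM in 5 mM HEPES pH 7.4, 125 mM NaCl, 5 mM CaCl2, 0.01% Tween20, with compounds up to 114 uM for 15 min, then 100 nM FITC-labelled scrambled peptide, 15 min, polarization read ex 480/em 540.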
`CN1CCc2cccc3c2[C@H]1Cc1ccc(O)c(O)c1-3`: the Potency entry is “inactive”.

As to `O=c1[nH]sc2cc(Cl)ccc12`, the Potency result was “inactive”.

As for `Cn1cnc(-c2nccc3c(=O)[nH]c(OCCCC(F)(F)F)nc23)c1`, the Potency entry was “inactive”.

`Cc1cc(C(C#N)c2ccc(Cl)cc2)c(Cl)cc1NC(=O)c1cc(I)cc(I)c1O` (stereo not drawn): the Potency entry was “inactive”.

Turning to `CC(C)(C)c1ccc(SC2=NS(=O)(=O)c3ccccc32)cc1`, the Potency entry was “inactive”.

As for `CCCC(=O)c1cc(O)c(O)cc1O`, the Potency was 31.6 µM (active).

Regarding `COC(=O)c1ccc(O)c2ncc(-c3ccc(C(=O)NCCCN(C)C)cc3)cc12`, the Potency entry is “inactive”.

For the molecule `NS(=O)(=O)c1ccc(Nc2nc(-c3ccccc3)cs2)cc1`, the Potency was 44.7 µM (active).

As for `Cn1cc(-c2[nH]c3cc(NC(=O)[C@H](N)C4CCCCC4)cc4c3c2C=NNC4=O)cn1`, the Potency is 79.4 µM (active).

On to `CCOc1ccc(CCNC(C)=O)cc1OCC`, for which the Potency entry is “inactive”.

With `CN1CCN(c2ccc(-c3cc(O)c4ncccc4c3)cc2)CC1`, the Potency result was “inactive”.

Turning to `O=C1CCCC2=C1C(c1ccncc1)N=C(Nc1nc3ccccc3o1)N2` (stereo not drawn), the Potency result was “inactive”.

`CC1(C)OB(c2ccc(O)c3ncc(N4CCNCC4)cc23)OC1(C)C`: the Potency was 20 µM (active).

On to `COc1cc(C(=O)NS(=O)(=O)c2ccccc2C)ccc1Cc1cn(C)c2ccc(NC(=O)OC3CCCC3)cc12`, for which the Potency entry is “inactive”.

`Cc1ccc(S(=O)(=O)Nc2cnccc2C(=O)Nc2nc(-c3ccc(Cl)cc3)cs2)cc1`: the Potency entry was “inactive”.

As for `CSC(Cc1ccc(Cl)cc1)C(=O)Nc1ccc(Cl)cc1C(=O)O` (stereo not drawn), the Potency entry was “inactive”.

With `CCOc1ccc2nc3cc(N)ccc3c(N)c2c1`, the Potency is 31.6 µM (active).

With `C[C@H]1COC2=C1C(=O)C(=O)c1c2ccc2c1CCCC2(C)C`, the Potency result is “inactive”.

With `Cc1cnc(-c2ccccc2C(C)C)nc1NCc1ccc(-c2ccc(F)nc2)cc1`, the Potency was 44.7 µM (active).

For the molecule `O=C1CCCC2=C1C(c1cccnc1Br)N=C(Nc1nc3ccccc3o1)N2` (stereo not drawn), the Potency entry was “inactive”.

On to `Oc1cccc2c(-c3nn[nH]n3)ccnc12`, for which the Potency entry was “inactive”.

As to `O=S(=O)(c1ccc2nc(Cl)c(Cl)nc2c1)N1CCN(S(=O)(=O)c2c(F)cccc2F)CC1`, the Potency entry was “inactive”.

As to `Cc1c(C)n(Cc2ccc(-c3ccccc3C(=O)O)cc2)c2ccc(C(=O)N[C@@H](C)c3ccc([N+](=O)[O-])cc3)cc12`, the Potency entry is “inactive”.

On to `O=C(O)Cc1ccc(CCNS(=O)(=O)c2ccc(Cl)cc2)cc1`, for which the Potency entry was “inactive”.

As for `O=C(Cc1ccc(Cl)c(Cl)c1)Nc1ccc(S(=O)(=O)Nc2cccc(C(=O)O)c2)cc1`, the Potency entry was “inactive”.

For `CC(O)c1ccc(-c2ccc3ncnc(N4CCOCC4)c3c2)o1` (stereo not drawn), the Potency entry was “inactive”.

In the case of `O=Cc1c(-c2ccccc2)no[n+]1[O-]`, the Potency entry was “inactive”.

Turning to `CCCC1CCN(C(=O)COC(=O)c2ccc(S(C)(=O)=O)c([N+](=O)[O-])c2)CC1`, the Potency entry is “inactive”.

Take `CC1CCC2(C1)N=C(Nc1nc3ccccc3o1)NC1=C2C(=O)CCC1` (stereo not drawn): the Potency entry is “inactive”.

As to `O=[S+]([O-])(Nc1nccs1)c1ccc(NCc2cc(Cl)cc(Br)c2O)cc1`, the Potency result is “inactive”.

As to `N#Cc1ccc(NS(=O)(=O)c2ccc(NC(=O)Cc3ccc(F)c(Cl)c3)cc2)cc1`, the Potency entry was “inactive”.

On to `C/C(=C\c1ccc2c(c1)OCO2)C1Nc2cccc3cccc(c23)N1`, for which the Potency is 12.6 µM (active).

On to `Cc1ccccc1NC(=O)CN1C(=O)N/C(=C\c2cn(-c3cccc(C(=O)O)c3)cn2)C1=O`, for which the Potency entry is “inactive”.
